The record followed here is PubChem BioAssay.

Activity calls are given as the source filed them. Unless noted, how the calls were made is not given here.

A short description of experiment [1]: HepG2 liver cancer cell viability effects, profiling panel, resazurin fluorescence, 24 h, PK04 Diversity Set (AID 1172). Further: test concentration not given here. The note with it: higher = more signal. For orientation: The colour change of resazurin is a common sign of viable cells or microbes.
The nature of experiment [2]: basal S. cerevisiae growth modulation, no modifier, primary screen, OD600, strain BY4716, 24 h, basal condition (AID 1173). The note with it: OD600, 24 h, higher = more signal, called active from +8 up or from −8 down.
A short description of experiment [3]: MM1S myeloma cell viability, profiling panel, resazurin fluorescence, basal, 24 h, PK04 Diversity Set (AID 1174).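 Further: MM1S multiple myeloma cell line; test concentration not given here.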 Conditions: higher = more signal, called active from +8 up or from −8 down.
Experiment [4] deals with Dihydroorotate dehydrogenase (quinone), mitochondrial (Plasmodium falciparum (isolate 3D7)) (UniProt Q08210). Nature of the experiment: PfDHODH enzyme inhibitors, primary screen, biochemical, C-terminal His tag, absorbance 600 nm (AID 1175).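 Further: recombinant parasite enzyme with a five histidine tag at its C terminus; test concentration not given here.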 The note with it: DCIP absorbance 600 nm, higher = more signal, called active from +8 up or from −8 down.
Chain of Dihydroorotate dehydrogenase (quinone), mitochondrial (Plasmodium falciparum (isolate 3D7)) (Q08210 whole entry, looked up): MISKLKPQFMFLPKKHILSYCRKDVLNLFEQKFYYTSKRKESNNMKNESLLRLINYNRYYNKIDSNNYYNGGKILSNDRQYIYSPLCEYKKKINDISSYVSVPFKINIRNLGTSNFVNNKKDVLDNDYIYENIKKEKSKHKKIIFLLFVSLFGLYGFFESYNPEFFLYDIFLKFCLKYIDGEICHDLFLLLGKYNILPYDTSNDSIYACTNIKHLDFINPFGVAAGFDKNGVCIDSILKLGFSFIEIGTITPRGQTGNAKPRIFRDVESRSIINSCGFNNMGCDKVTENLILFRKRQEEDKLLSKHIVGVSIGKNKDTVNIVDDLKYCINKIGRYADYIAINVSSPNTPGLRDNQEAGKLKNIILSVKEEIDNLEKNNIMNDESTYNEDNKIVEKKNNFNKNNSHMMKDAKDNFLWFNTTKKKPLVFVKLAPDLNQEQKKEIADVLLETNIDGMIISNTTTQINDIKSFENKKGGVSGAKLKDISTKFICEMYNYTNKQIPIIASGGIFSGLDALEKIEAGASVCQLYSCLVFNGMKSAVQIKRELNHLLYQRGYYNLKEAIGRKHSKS
Experiment [5] can be described thus: P. aeruginosa biofilm formation inhibitors, primary screen, strain PAO1, LB-PBS medium, absorbance 600 nm (AID 1176). Further: test concentration not given here. Conditions: P. aeruginosa PAO1 growth/biofilm, A600, 12 h; higher = more signal.
Experiment [6] can be described thus: S. cerevisiae RM11-1a growth modifiers, primary screen, strain RM11-1a, OD600, basal, 24 h (AID 1177).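 Further: cultures grown under basal conditions with no added stressor; test concentration not given here.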 The note with it: OD600, 24 h, higher = more signal, called active from +8 up or from −8 down.
The nature of experiment [7]: E. coli acrAB mutant growth effects, primary screen, E. coli filamentation inducers, strain DRC39, OD650, 24 h (AID 1178).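 Further: growth measured as culture turbidity by optical density at 650 nm; test concentration not given here.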 The note with it: higher = more signal, called active from +8 up or from −8 down.
A short description of experiment [8]: E. coli acrAB mutant growth effects, primary screen, E. coli filamentation inducers, strain DRC39, OD650, 48 h (AID 1179).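 Further: screen aims at cell division blockers that make cells filament.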 Conditions: E. coli DRC39 delta-acrAB growth, higher = more signal, called active from +8 up or from −8 down.
Experiment [9] is described as follows: RPMI8226 myeloma cell viability, profiling panel, resazurin fluorescence, basal, 24 h, PK04 Diversity Set (AID 1180).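 Further: RPMI8826 multiple myeloma cell line at 5000 cells per well; test concentration not given here.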 The note with it: higher = more signal.
The target of experiment [10] is E3 ubiquitin-protein ligase XIAP (Homo sapiens) (UniProt P98170). Nature of the experiment: XIAP binders, primary screen, biophysical, small-molecule microarray, fluorescence 635 nm (AID 1181).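 Further: score merges 667 nm emission and signal to noise over triplicate slides.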 The note with it: small-molecule microarray binding, higher = more signal.
Chain of E3 ubiquitin-protein ligase XIAP (Homo sapiens) (P98170 whole entry, looked up): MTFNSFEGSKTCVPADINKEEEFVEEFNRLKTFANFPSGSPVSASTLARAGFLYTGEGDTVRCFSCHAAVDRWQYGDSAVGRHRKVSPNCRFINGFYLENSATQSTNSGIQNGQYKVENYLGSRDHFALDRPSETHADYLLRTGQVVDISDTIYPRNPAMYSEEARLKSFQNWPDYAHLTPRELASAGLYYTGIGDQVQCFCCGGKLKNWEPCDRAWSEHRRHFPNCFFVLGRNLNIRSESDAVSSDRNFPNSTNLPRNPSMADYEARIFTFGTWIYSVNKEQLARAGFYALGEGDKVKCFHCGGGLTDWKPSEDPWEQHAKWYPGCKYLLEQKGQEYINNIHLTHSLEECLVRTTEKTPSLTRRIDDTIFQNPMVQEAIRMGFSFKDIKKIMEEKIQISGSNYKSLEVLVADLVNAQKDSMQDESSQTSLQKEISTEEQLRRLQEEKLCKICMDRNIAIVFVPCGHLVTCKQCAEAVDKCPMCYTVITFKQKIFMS

Take `COc1ccc(C(O)C2C=CC3C(=O)N(C)C(=O)C3N2NC(=O)OC(C)(C)C)c2ccccc12` (stereo not given): the z-score in [1] was -1.78; in experiment [2], -1.15 (inactive); in experiment [3], -0.0317 (inactive); in [5], 0.503 (inactive); in experiment [6], 1.06 (inactive); in [7] it was -0.45 (inactive). The z-score in [8] was -0.765 (inactive); in experiment [9], -0.993. Besides, the values for the composite z-score in [4] and in [10] were 0.799 (inactive) and -0.193, respectively.
As for `CCN(CC)c1ccc(N2CC=CC34O[C@@H]5/C=C\CCC(C)OC(=O)C5[C@H]3C(=O)N(CCCCCO)[C@@H]4C2=O)cc1` (stereo not given in full), the z-score in [1] was 0.18; in [2], -0.596 (inactive); in experiment [3], 0.603 (inactive); in experiment [5] it was -0.469 (inactive); in [6] it was -0.147 (inactive); in experiment [7] it was 0.95 (inactive). For the same compound, the z-score in experiment [8] was 1.1 (inactive); in experiment [9] it was 0.802. Further, the results for the composite z-score in experiment [4] and in experiment [10] were 0.513 (inactive) and -0.161, respectively.
Consider `O=C(CS)NCCCCCNC(=O)[C@@H]1C[C@@H]2C(=O)NCC(=O)N2[C@@H]1c1cccc(OCCO)c1`, for which the z-score is -0.28 in experiment [1]; -1.01 (inactive) in [2]; 0.648 (inactive) in experiment [3]; 0.752 (inactive) in experiment [5]; -2.63 (inactive) in experiment [6]; 1.95 (inactive) in [7]. Besides, the values for the z-score in experiment [8] and in experiment [9] were 2.01 (inactive) and 0.847, respectively. The results for the composite z-score in [4] and in experiment [10] were -0.61 (inactive) and -0.103, respectively.
Take `NC(=O)[C@@H]1[C@H]2C(=O)O[C@H](c3ccccc3)[C@H](c3ccccc3)N2[C@H](c2ccc(O)cc2)[C@@]12C(=O)Nc1ccc(C#CC3=CCCCC3)cc12`: the z-score in experiment [1] was -0.712; in experiment [2], 0.761 (inactive); in [3], -7.46 (inactive); in experiment [5], 0.802 (inactive); in experiment [6], 2.07 (inactive); in experiment [7], -0.488 (inactive). In addition, the z-score is -0.705 (inactive) in experiment [8] and -6.39 in experiment [9]. Further, the composite z-score in experiment [4] was 1.68 (inactive); in [10], -0.0696.
As for `CCOC(=O)[C@H]1C/C=C/C[C@H](C(=O)OCC)C(=O)O[C@H]2[C@@H](OC)O[C@H](CO)[C@@H](OC(=O)c3ccc(Br)cc3)[C@@H]2OC1=O`, the z-score in experiment [1] is -0.349; in experiment [2], -0.775 (inactive); in experiment [3], -1.77 (inactive); in [5] it was 0.787 (inactive); in experiment [6], 0.807 (inactive); in experiment [7], 0.612 (inactive). Besides, the z-score was 0.485 (inactive) in experiment [8] and -2.49 in experiment [9]. Further, the composite z-score in experiment [4] is -1.88 (inactive); in experiment [10] it was -0.283.
For `COC(=O)[C@@]1(Cc2ccc(F)cc2)[C@H]2c3cc(C(=O)N(C)C)n(Cc4cc(C)n(C)n4)c3C[C@H]2CN1C(=O)c1ccccc1`, the z-score in experiment [1] is -0.806; in experiment [2], -0.169 (inactive); in experiment [3], -0.943 (inactive); in experiment [5] it was 0.495 (inactive); in experiment [6], -0.0352 (inactive); in experiment [7], -0.431 (inactive). The z-score in experiment [8] was -0.851 (inactive); in experiment [9] it was -0.856. In addition, the composite z-score was -0.368 (inactive) in experiment [4] and 0.473 in [10].
As for `O=C1O[C@H](c2ccccc2)[C@H](c2ccccc2)N2[C@H]1[C@@H](C(=O)NC[C@H](O)c1ccccc1)[C@]1(C(=O)Nc3ccccc31)[C@H]2c1ccc(O)cc1`, the z-score was -1 in [1]; 0.0934 (inactive) in [2]; -1.16 (inactive) in experiment [3]; 0.346 (inactive) in experiment [5]; 1.46 (inactive) in experiment [6]; 0.759 (inactive) in [7]. The z-score in experiment [8] is 0.315 (inactive); in [9], -2.77. Further, the composite z-score in experiment [4] was 0.668 (inactive); in [10] it was 0.166.
On to `CCCC[C@@H]1C[C@H]1[C@@H](NC(=O)c1cccnc1)c1ccc(Cl)cc1`, for which the z-score was 0.562 in experiment [1]; -6.77 (inactive) in [2]; -0.731 (inactive) in experiment [3]; -0.0019 (inactive) in experiment [5]; -2.78 (inactive) in experiment [6]; 0.014 (inactive) in [7]. Besides, the z-score in experiment [8] was -0.0491 (inactive); in experiment [9] it was -0.663. In addition, the figures for the composite z-score in experiment [4] and in [10] were 0.303 (inactive) and -0.0948, respectively.
Regarding `[N-]=[N+]=Nc1ccccc1[C@H]1OC(c2ccc(OCCCO)cc2)=N[C@@]1(Cc1ccccc1)C(=O)N1CCOCC1`, the z-score in experiment [1] is -1.28; in experiment [2] it was -1.33 (inactive); in [3], -2.81 (inactive); in experiment [5], 0.948 (inactive); in experiment [6] it was 0.711 (inactive); in [7], 0.226 (inactive). For the same compound, the z-score was -0.927 (inactive) in experiment [8] and -4.56 in experiment [9]. The composite z-score is 0.396 (inactive) in [4] and -0.0917 in experiment [10].
As for `OCC1C=C(/C=C/c2ccccc2)CN1Cc1ccccc1Br` (stereo not given), the z-score in [1] was 0.233; in [2] it was -9.92 (active); in experiment [3] it was -0.813 (inactive); in experiment [5], -0.0461 (inactive); in experiment [6], -0.877 (inactive); in experiment [7], 1.79 (inactive). Besides, the z-score was 0.183 (inactive) in experiment [8] and -0.589 in [9]. Further, the composite z-score is -0.0313 (inactive) in experiment [4] and -0.122 in experiment [10].
With `COC(=O)[C@@]1(Cc2ccc(F)cc2)[C@H]2c3cc(C(=O)N(C)C)n(Cc4ccc(C)o4)c3C[C@H]2CN1C(=O)c1ccccc1`, the z-score in experiment [1] is -0.0869; in experiment [2], 0.241 (inactive); in [3] it was 0.003 (inactive); in [5], 0.467 (inactive); in experiment [6] it was -0.0282 (inactive); in [7], -0.359 (inactive). Besides, the z-score in [8] was -0.192 (inactive); in experiment [9], -0.0803. Further, the composite z-score in experiment [4] is -0.631 (inactive); in [10] it was 1.87.
